Measured values reported in PubChem BioAssay (NCI).
Where “and” joins values, the source holds several entries; their conditions need not be identical. Equal values may be shown once. This is part of a sample that, as a whole, favours compounds with a hit. Of some 83,000 tested, about 20% had one in any assay.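 Step 1: grow cells in 96-well plates. Step 2: add test compound at a single concentration. Step 3: incubate 48 h. Step 4: record percent growth.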 Unmarked numbers belong to inactive results. Calls of active or inactive are those of the source. Rule for the calls: active = growth percent below 10; inactive = the rest.

System: MDA-MB-468 breast
Assay: NCI-60 one-dose screen, 48 h (100 = growth as untreated, 0 = no growth, -100 = all killed)
Settings: 10 µM unless noted

| SMILES | growth |
| --- | --- |
| CC(=O)O[C@H]1CC2CCC3C(CC[C@@]4(C)C3C[C@H]([N+]3(C)CCCCC3)[C@@H]4OC(C)=O)[C@@]2(C)C[C@@H]1N1CCCCC1 (some centres not stated) | 106% |
| O=C(Nc1ccc2ncnc(Nc3ccc(Oc4cccc(F)c4)c(Cl)c3)c2c1)c1ccc(CNCCO)cc1 | -46% (active) |
| O=C(/C=C/c1ccccc1)Nc1ncc(Cc2ccccc2)s1 | 29.7% |
| COc1ccc(/C=C2\N=C(c3ccccc3)N(C(=O)c3ccccc3O)NC2=O)cc1 | 106% |
| COc1ccc(C(=O)c2cc(C(=O)/C=C/c3c(Cl)cccc3Cl)c3cc(C)ccn23)cc1 | 96.1% |
| Cn1ccnc1C(=O)/C=C/C=C/c1ccc(C(=O)Nc2ccc(F)cc2)cc1 | 35.3% |
| O=C(O)C1CCCCN1c1nc(Cl)nc(Cl)n1 (configuration not stated) | 102% |
| COc1ccc(C(=O)/C=C/c2sc(Cl)nc2Cl)cc1 | -13.8% (active) |
| CC/C(=C(/c1ccc(Cl)cc1)c1ccc(OCCN2CCCCCC2)cc1)c1ccccc1 | 78.3% |
| CCC1=CCC[C@@]2(C)CCC[C@@]3(C)CCCC(C)(C)[C@]1([O-])[O+]32 | 94.5% |
| COc1cc(/C(Cl)=C/C=C/C(=O)c2c(C)[n+]([O-])c3ccc(Cl)cc3[n+]2[O-])cc(OC)c1OC | -11.2% (active) |
| COC(=O)Nc1cccc(Cl)c1OC | 90.1% |
| O=C(CSc1nnc(-c2ccccc2)o1)Nc1ccc(C(=O)/C=C/c2ccccc2)cc1 | 58.3% |
| NC(=O)c1cccc(-n2ccc3cc(NC(=O)Nc4ccc(Cl)c(C(F)(F)F)c4)ccc32)n1 | 47% |
| Cc1onc(-c2c(F)cccc2Cl)c1-c1ncc(-c2ccc(Br)cc2)o1 | 28.4% |
| O=[N+]([O-])c1ccc(N/N=C\c2cc(Br)ccc2O)nc1 | -19.7% (active) and -13.5% (active) |
| CN(C)c1ccc2cc(-c3nc4ccccc4s3)c(N)nc2c1 | 56.9% |
| COc1cc(/C=C/c2cc(/C=C/c3ccc(O)c(OC)c3)n(-c3ccc(Cl)cc3)c(=O)n2)ccc1O | 76.4% |
| CC1CCC(C(=O)O)N1 (configuration not stated) | 106% |
| COc1ccc(-c2nc(N/N=C/c3cccc(Br)c3)nc(N3CCOCC3)c2C#N)cc1 | 73.4% |
| COC(=O)c1cc(C(=O)OC)cc([N+](=O)[O-])c1 | 107% |

| SMILES | growth |
| --- | --- |
| O=C1Nc2ccccc2/C1=C/c1ccc(OCC(=O)c2ccccc2)cc1 | 94.6% |
| COc1cc(-c2nc3cc(Cl)c(Cl)cc3[nH]2)ccc1OCC(=O)NN | 100% |
| COS(=O)(=O)c1ccc(Br)cc1 | 102% |
| CN1C(=O)N(C)C2C1NN=c1s/c(=C\c3ccsc3)c(=O)n12 (configuration not stated) | 34.3% |
| C/C(=N\O)c1ccc(Cl)cc1 | 108% |
| CCn1cc(C(=O)O)c(=O)c2cc(F)c(N3CCN(CC(=O)Nc4ccc(/C(C)=N/OC)cc4)CC3)cc21 | 102% |
| CC1=CSC2=NCCN12 | 118% |
| CCN1C(=O)N(CC)C2C1NN=c1s/c(=C3\C(=O)N(C)c4ccccc43)c(=O)n12 (configuration not stated) | 13.4% |
| O=C1NC(=S)S/C1=C\N1N=C(c2ccc(Cl)cc2)CC1c1ccc(F)cc1 (configuration not stated) | 92.3% |
| NC(N)=NCCCCCNc1noc(Cc2c[nH]c3cc(Br)ccc23)n1 | 1.76% (active) |
| CC(=O)Nc1ccc(S(=O)(=O)Cl)cc1 | 95% |
| COc1ccc(C2CC(=O)c3c(O)c(OC)c(OC)c(OC)c3O2)c(O)c1 (configuration not stated) | -3.61% (active) |
| NC(=S)N/N=C\c1nccc2c(N)cccc12 | -18.6% (active) |
| CNC(=O)c1c(NC(=O)c2ccccc2C(F)(F)F)sc2c1CCC(=O)C2 | 25.1% |
| N#C/C(=C\c1ccc(-c2cc(C(F)(F)F)ccc2Cl)o1)c1nc(-c2ccco2)cs1 | -3.16% (active) |
| O=S(=O)(Nc1ccc(F)c(Cl)c1)c1ccc(-c2cnc(C3CC3)o2)cc1 | -23.9% (active) |
| Clc1ccc(CNc2c3ccccc3nc3ccccc23)cc1 | 29.6% |
| CCN(CC)CCCC(C)Nc1c2c(nc3ccc(OC)cc13)CCCC2 (configuration not stated) | 98.8% |
| COc1ccccc1CNc1nc(N)nc2[nH]c3ccc(O)cc3c12 | 45.2% |
| O=C(O)c1c(=O)cccc2ssc12 | -50.5% (active) |
| COc1ccc(/C=N/Nc2nc3ccccc3s2)cc1 | 84.8% |

| SMILES | growth |
| --- | --- |
| Nc1ncnc2c1c(-c1ccc(Oc3ccccc3)cc1)nn2C[C@@H]1SSC[C@H]1O | -0.15% (active) |
| COc1ccc(/C=C/c2c(C(=O)/C=C/c3ccc(F)cc3)c(C)nc3ccccc23)cc1 | 51.5% |
| NC(=O)N/N=C/c1ccc(Br)o1 | 109% |
| CC(=O)OCC(=O)[C@@]1(O)[C@H](C)C[C@H]2[C@@H]3C=C(C)C4=Cc5c(cnn5-c5ccc(F)cc5)C[C@]4(C)[C@H]3[C@@H](O)C[C@@]21C | -22.6% (active) |
| O=[N+]([O-])c1ccc(N=Nc2ccccc2)cc1 | 109% |
| COc1cc2c(c(OC)c1OC)C(=O)N[C@@H]1[C@@H](O)[C@@H](O)[C@H](O)C[C@@H]21 | 102% |
| C#CC[C@@H]1C[C@]2(C)[C@H]3CC=C4[C@H]5[C@@H](C)[C@H](C)CC[C@]5(C(=O)NCCCCCCCCN)CC[C@@]4(C)[C@]3(C)CC[C@H]2C(C)(C)[C@H]1OC(C)=O | 62.4% |
| Cc1ccc2c(c1)Oc1nc(N)c(C#N)c(N)c1C2Sc1ccc(F)cc1 (configuration not stated) | -72.6% (active) |
| Cc1cc(=O)[nH]c(O)c1C#N | 97.5% and 95.9% and 111% |
| COc1ccc2oc3c(C)c4c(c(C)c3c2c1)C(=O)N(Cc1ccccc1)C4=O | 100% |
| CCCCCCCCCCCCCCCCCCOc1ccccc1CCCOP(=O)(O)OCC[N+](C)(C)C | 77.3% |
| COc1cccc(-c2nn(-c3ccccc3)cc2-c2ccnc(NCCCNC(=O)c3cccc(C(F)(F)F)c3)c2)c1 | 17.3% |
| COc1cccc(N2CCN(C3=C(Cl)C(=O)c4ncccc4C3=O)CC2)c1 | -63.6% (active) |
| COc1cc2nc(Nc3ccc(F)cc3)nc(N)c2cc1OC | 83.4% |
| COc1cc(/C=C/c2cc(/C=C/c3ccc(O)c(OC)c3)n(-c3c(C)cccc3C)c(=O)n2)ccc1O | -16.4% (active) |
| COC(=O)c1c2c(n3ccccc13)C(=O)c1ccccc1C2=O | 95.7% |
| Cc1cc(C)c(OC(=O)CSc2nc3ccccc3c(=O)n2CCc2ccccc2)cc1C | 101% |
| Cc1cccc2c(=O)c3c(sc12)c(N1CCNCC1)nc1ccccc13 | 65.4% |
| O=C(NCCN1CCOCC1)OCc1ccc2c(Cl)cc(Cl)c(O)c2n1 | 81.6% |
| Cn1ccnc1C(=O)C(=O)Nc1ccc(CC(=O)Nc2ccccc2)cc1 | 109% |
| Cc1nc(-c2cc3ccccc3oc2=O)ccc1C(=O)/C=C/c1ccc(N2CCOCC2)cc1 | 45.6% |

| SMILES | growth |
| --- | --- |
| CC(C)(C)[Si](C)(C)OC1[C@@H](CNC(=O)NC(=O)CCl)O[C@@H](n2cnc3c(N)ncnc32)[C@H]1O[Si](C)(C)C(C)(C)C (some centres not stated) | -2.45% (active) |
| COC(=O)[C@@H]1[C@H](O)[C@H](C)[C@H](O)[C@H](C)/C=C\C=C(C)C(=O)Nc2c(C)c(OC(C)=O)c3c(c2O)C(=O)C(C)=C2OCOC(=C23)C(C)=C[C@@](C)(O)[C@H](O)[C@@H](C)[C@H]1OC(C)=O | 110% |
| COc1cc2nc(N3CCCC3)nc(NCC3CCCCC3)c2cc1OC | -41.2% (active) |
| O=C1C(Cl)=C(NCCCN(CCCNC2=C(Cl)C(=O)c3ccccc3C2=O)C2=C(Cl)C(=O)c3ccccc3C2=O)C(=O)c2ccccc21 | -7.83% (active) |
| Cc1ccc2c(c1)C(=O)c1c-2c(OCCCN(C)C)nc2ccccc12 | 28.9% |
| CC(C)C1(C(C)C)NC(=O)NC1=O | 101% |
| Cc1cnc(/C=N\NC(N)=S)c2cccc(N)c12 | -27.7% (active) |
| Cc1cc(=O)n(Nc2ccccc2)c(O)c1C#N | 108% |
| Oc1c(CN2CCC(N3CCOCC3)CC2)cc(Cc2cc(CN3CCC(N4CCOCC4)CC3)c(O)c3ncccc23)c2cccnc12 | 9.12% (active) |
| COc1ccc(C/C(C)=C(/c2ccc(OCCN3CCCCCC3)cc2)c2ccc(OC(=O)c3ccccc3)cc2)cc1 | 111% |
| OCCN1CCN(CCCN2c3ccccc3Sc3ccc(C(F)(F)F)cc32)CC1 | -47.1% (active) |
| C=C(C)[C@@H]1CC[C@]2(CN)CC[C@]3(C)[C@H](CC[C@@H]4[C@@]5(C)CCC(N)[C@@](C)(CO)[C@@H]5CC[C@]43C)[C@@H]12 (some centres not stated) | -86.6% (active) |
| O=C1c2ccccc2C(=O)c2c1ccc(C(Br)Br)c2Cl | -12.6% (active) |
| COc1cc(/C=N/Nc2ccc(Br)cc2)cc(OC)c1OC | 49.5% |
| NS(=O)(=O)c1ccc(-n2nc(-c3ccc(Cl)cc3)c3ccccc3c2=O)cc1 | 104% |
| CN1CCN(c2cc(F)c(NC3=C(Cl)C(=O)c4ncccc4C3=O)c(F)c2)CC1 | -73.9% (active) |
| COc1ccc2c(c1)oc1c(C)c3c(c(C)c12)C(=O)N(CCN1CCOCC1)C3=O | 106% |
| COc1nc2c(c(=O)[nH]1)C(c1ccc(Oc3ccnc4cc(Cl)ccc34)c(OC)c1)C=C(c1cc(OC)c(OC)c(OC)c1)N2 (configuration not stated) | 92.1% |
| COc1cc(/C=C2\CN(C(=O)OC(C)(C)C)C/C(=C\c3ccc(O)c(OC)c3)C2=O)ccc1O | 99.9% |
